From PubChem BioAssay
TGFb SMAD3 inh: TGF-b pathway inhibition | HepG2 CAGA-GFP TGF-b/SMAD3 reporter, GFP fluorescence, 18 h; TGF-beta stimulated, 500 pg/mL final | Potency, µM (titrated, usually from 46.1 µM), for inactives: at the highest dose activity, negative = inhibition, actives largely listed as inhibitors | 410,000 compounds, 1.2% hits; also: potency is read from the fitted curve at half-maximal effect; % is scaled to controls: 0 for no effect and ±100 for the full control effect; nearly all actives have a fitted effect of over 65% in size
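Inhibition was scored as loss of TGF-beta-induced (500 pg/mL final, 18 hours, 37 degrees C) GFP in HEPG2 cells carrying a CAGA-GFP reporter, in DMEM with 1% FBS. Well GFP was summed per cell; Activity was normalised to unstimulated and stimulated DMSO wells, then concentration-response fitting.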
TDP1 cell noCPT: qHTS for Inhibitors of human tyrosyl-DNA phosphodiesterase 1 (TDP1): qHTS in cells in absence of CPT | DT40 Tdp1-/- hTDP1 cells, no CPT, ATP luminescence, 48 h | Potency, µM (titrated, usually from 46.2 µM), for inactives: top-dose activity change, negative = growth inhibition, most hits filed as inhibitors | 420,000 compounds, 15% hits | AID 686978, 2013; also: potency is read from the fitted curve at half-maximal effect; % is scaled to controls: 0 for no effect and ±100 for the full control effect; nearly all actives have a fitted effect of over 55% in size
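Luminescent ATP content (CellTiter-Glo) served as the growth readout. Knockout chicken DT40 cells expressing human TDP1 were exposed to compounds without camptothecin for a minimum 48 hr at 37 °C.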
HepG2 tox: kills HepG2 cells in TGF-b inhibitor counter-screen | Potency, µM (highest dose often 46.1 µM), for inactives: at the highest dose activity change, negative = cytotoxicity, hits mostly cytotoxic | HepG2 CAGA-GFP viability, ATP luminescence, 18 h | 410,000 compounds, 0.76% hits; also: potency is read from the fitted curve at half-maximal effect
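HepG2 CAGA-GFP cells (1000/well, DMEM with 1% FBS) received compound, then TGF-beta at 500 pg/mL final, and were incubated 18 hours at 37 degrees C. Viability was read by CellTiter-Glo luminescence. Media-only wells were set as complete cell-killing and DMSO as no toxicity.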
ASM inhibitor: blocks human secretory acid sphingomyelinase; P17405; placental ASM, HMU-PC fluorogenic substrate, 60 min; Potency, µM (titrated, usually from 57.5 µM), without a hit: at the top dose activity change, negative = inhibition, hits mostly inhibitors; 340,000 compounds, 0.006% hits; AID 504937; also: potency is read from the fitted curve at half-maximal effect
Target sequence (P17405 47-631 limits assumed): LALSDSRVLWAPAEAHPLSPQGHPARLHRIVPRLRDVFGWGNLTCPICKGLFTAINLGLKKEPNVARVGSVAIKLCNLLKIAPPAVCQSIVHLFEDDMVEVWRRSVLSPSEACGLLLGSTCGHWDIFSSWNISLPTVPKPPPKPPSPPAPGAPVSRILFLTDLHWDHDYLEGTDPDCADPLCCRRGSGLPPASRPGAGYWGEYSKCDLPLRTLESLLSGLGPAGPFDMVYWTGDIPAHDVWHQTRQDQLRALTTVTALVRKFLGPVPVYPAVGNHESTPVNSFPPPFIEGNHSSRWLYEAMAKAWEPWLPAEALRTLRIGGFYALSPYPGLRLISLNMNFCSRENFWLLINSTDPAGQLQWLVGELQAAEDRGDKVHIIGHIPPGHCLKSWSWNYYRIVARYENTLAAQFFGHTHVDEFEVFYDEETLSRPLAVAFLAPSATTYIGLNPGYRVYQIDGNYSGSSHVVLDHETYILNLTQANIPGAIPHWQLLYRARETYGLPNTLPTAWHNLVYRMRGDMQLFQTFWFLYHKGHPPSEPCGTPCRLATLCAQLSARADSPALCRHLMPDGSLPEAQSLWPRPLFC
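Fluorescence read-out (Ex 386 nm, Em 447 nm) after stopping the reaction at pH 10. Enzyme: ASM from human placenta; substrate HMU-PC0, 9 uM final; 60 min, 37 °C. Compound preincubation 10 min, ambient temperature.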
IL-1B inflam inh: inhibitors of inflammasome signaling (IL-1 beta secretion) | THP-1 LPS/ATP IL-1B secretion, AlphaLISA, 16 h; active compounds read low | activity change, % at 57.5 µM | 360,000 compounds, 4.7% hits | AID 743279; in the data active = activity change below about -50%; inconclusive = mostly about -30% to -49%; also: % is scaled to controls: 0 for no effect and ±100 for the full control effect
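Secreted IL-1B measured by AlphaLISA bead assay after 16 h compound exposure of THP-1 cells; compounds (final up to 57.5 uM) added 1 h before LPS (250 ng/mL) and ATP (1.25 mM) stimulation; lower signal means less secretion.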
DT40 TDP1 CPT: DT40-hTDP1 cell growth loss with CPT; Potency, µM (top dose mostly 46.2 µM), for inactives: top-dose activity change, negative = growth inhibition, usual class: inhibitors; chicken DT40 Tdp1-/-;hTDP1 cells + 20 nM CPT, ATP luminescence, 48 h; 420,000 compounds, 12% hits; AID 686979; also: potency is read from the fitted curve at half-maximal effect; % is scaled to controls: 0 for no effect and ±100 for the full control effect; nearly all actives have a fitted effect of over 55% in size
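Cell growth measured by CellTiter-Glo luminescence after a minimum 48 h, 37 C compound exposure with 20 nM CPT in Tdp1-knockout DT40 cells stably expressing hTDP1, seeded 400/well; qHTS titration format.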
Starred values were filed as active, the others as inactive; i = inactive; ? = inconclusive; . = not tested or not shown; [ ] = another dose, or the depositor's remark. An excerpt weighted towards active compounds, which were near 19% of everything screened. Unless noted, calls follow the shape of the dose curve; as a rule, active = well fitted curve in the direction sought with a large enough effect; inconclusive = small, poorly fitted or top-dose-only effect, or another doubt; inactive = no such curve, though single readings can be large; an effect the other way counts as inactive or inconclusive.

SMILES	TGFb SMAD3 inh	TDP1 cell noCPT	HepG2 tox	ASM inhibitor	IL-1B inflam inh	DT40 TDP1 CPT
Nc1nc(N2CCCCC2)nc(N(c2ccccc2)c2ccccc2)n1	-3%	?	-4%	-2%	1	?
O=C(N/N=C/c1ccccc1)c1cc[n+]([O-])cc1	-1%	-17%	-1%	-1%[11.5 µM]	0	-3%
COc1ccc(/C=C2\SC(N3CCCCC3)=NC2=O)cc1OC	0%	21µM*	-4%	86%	-28	-17%
COc1ccc(C(=O)NC(=S)Nc2cccc(Cl)c2N2CCOCC2)cc1[N+](=O)[O-]	0%	?	-10%	-21%	10	?
COc1cccc(NC(=O)c2sc3ncn(CC(=O)N4CCN(c5ccccn5)CC4)c(=O)c3c2C)c1	1%	?	-7%	-1%	-8	18µM*
COc1cc2nc(CN(C)Cc3ccc(SC)cc3)[nH]c(=O)c2cc1OC	-22%	-10%	-27%	1%	48	-14%
O=C(c1ccccc1)C1CN(Cc2ccccc2)CCC1(O)c1ccccc1 (stereo unspecified)	?	12µM*	-23%	-1%	?	7.3µM*
CC1=NN(c2ccccc2)C(=O)/C1=C/C=C/c1ccccc1	?	2.6µM*	-54%	-22%	-129*	-76%
Fc1ccccc1Nc1nc(N2CCOCC2)nc(N2CCOCC2)n1	?	?	-39%	3%	-19	21µM*
Cc1ccc(N(CC(=O)NC(C)C)C(=O)CCC(=O)Nc2ccccn2)c(C)c1	3%	-1%	-1%	.	?	-4%
Cc1ccc([N+](=O)[O-])cc1S(=O)(=O)Nc1cccc(S(=O)(=O)Nc2ccccc2C(=O)O)c1	11%	11%	18%	-10%	19	-8%
COC(=O)c1ccccc1Nc1ccnc(Cl)n1	0%	-13%	20µM*	4%	6	-7%
Cc1cccc(OCCNc2cc(N3CCN(CCO)CC3)ccc2[N+](=O)[O-])c1	1%	21µM*	-43%	-21%	0	?
O=C(CN1C(=O)NC2(CCCC2)C1=O)c1ccc(Cl)s1	4%	-15%	-5%	5%	10	5%
COc1ccc(Nc2nc(-c3sc(N)nc3C)cs2)cc1	2%	?	-28%	-7%	-29	?
Cc1ccc(C)c(NC(=O)NC2CCCCCCC2)c1	-4%	4%	6%	1%	7	21%
COCCNC(=S)Nc1ccccn1	-4%	15%	-5%	22%	-8	6%
COc1ccc(N2CCN(C(=O)c3nc(SC)ncc3Cl)CC2)cc1	16%	?	2%	.	.	-24%
CC(C)c1ccc(-c2noc(SCC(=O)N3CCN(c4ccccc4F)CC3)n2)cc1	?	21µM*	-13%	.	.	23µM*
COCCNc1nc(-c2ccccc2CN(C)C)nc2ccccc12	.	12µM*	.	.	.	?
C=CCC[C@@H](Cc1ccc(F)cc1)C(=O)OC[C@@H](Cc1c[nH]c2ccccc12)NC(=O)[C@H](CC=C)CC(=O)N(CCO)Cc1ccccc1	?	?	-17%	-9%	?	21µM*
